D1 antag = Antagonist of Human D 1 Dopamine Receptor: qHTS. D(1A) dopamine receptor (Homo sapiens), P21728. HEK293 TREx D1 cells, calcium flux, dopamine EC80; stronger effect = lower value. activity change, negative = inhibition, % at 10 µM. hit rate 3.2% among 360,000; in the data active = activity change below about -30%; also: % is scaled to controls: 0 for no effect and ±100 for the full control effect
Target sequence (P21728 whole entry, looked up): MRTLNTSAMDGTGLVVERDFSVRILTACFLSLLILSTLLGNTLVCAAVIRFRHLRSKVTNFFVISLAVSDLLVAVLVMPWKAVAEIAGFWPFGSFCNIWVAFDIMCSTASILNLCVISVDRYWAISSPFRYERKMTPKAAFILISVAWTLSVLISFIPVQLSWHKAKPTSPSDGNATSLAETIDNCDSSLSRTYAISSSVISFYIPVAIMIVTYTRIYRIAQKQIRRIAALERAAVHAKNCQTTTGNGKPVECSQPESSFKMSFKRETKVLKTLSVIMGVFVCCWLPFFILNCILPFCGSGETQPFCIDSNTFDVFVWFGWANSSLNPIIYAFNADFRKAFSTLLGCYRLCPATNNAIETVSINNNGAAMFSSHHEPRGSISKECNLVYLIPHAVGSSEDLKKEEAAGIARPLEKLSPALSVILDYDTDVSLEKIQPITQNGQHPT
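Inducible Hek293 Trex D1 cells (tetracycline, overnight, 30 C). Calcium dye 30–90 min RT. Antagonist mode: EC80 dopamine added after 180 s compound read.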
D1 agonist = Allosteric Agonists of the Human D1 Dopamine Receptor: qHTS | D(1A) dopamine receptor (Homo sapiens), P21728 | HEK293 T-REx D1 cells, calcium flux, agonist mode | activation, % at 2 µM | hit rate 1% among 360,000 | AID 504660, 2011; also: 0% is about no effect
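Agonism was scored from calcium flux recorded over 180 s (1 read/s) after pintool compound addition, following a 10-cycle baseline. Cells were inducible force-coupled HEK293 TREx D1, plated overnight at 30 C and loaded with no-wash calcium dye.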
D1 potentiator = Potentiators of Human D1 Dopamine Receptor: qHTS; potentiation, % at 10 µM; HEK293 TREx D1 cells, calcium flux, dopamine EC20 potentiation; AID 504651, 2011; D(1A) dopamine receptor (Homo sapiens), P21728; hit rate 0.036% among 360,000; in the data active = potentiation above about 30%; also: 0% is about no effect
TRHR ag = qHTS for Small Molecule Agonists and Allosteric Enhancers of Human TRH Receptor: Primary Screen for Agonists; AID 493084, 2011; activation, % at 2 µM; hit rate 0.18% among 360,000; Thyrotropin-releasing hormone receptor (Homo sapiens), P34981; TRHR cells, calcium flux fluo-8, FDSS agonist mode; also: 0% is about no effect
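Read-out: compound-evoked intracellular calcium rise in TRHR cells, fluo-8 dye, kinetic FDSS fluorescence at 1 s/cycle following a 10-cycle baseline. Cells cultured overnight before dye loading (30 min–1.5 h, RT).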
TRHR PAM = qHTS for Small Molecule Agonists and Allosteric Enhancers of Human TRH Receptor: Primary Screen for Enhancers | Thyrotropin-releasing hormone receptor (Homo sapiens), P34981 | TRHR cells, fluo-8 calcium fluorescence, EC20 TRH enhancement | enhancement, % at 2 µM | hit rate 0.66% among 360,000; in the data active = enhancement above about 30%; also: 0% is about no effect
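Enhancer read-out: after compound pinning and an initial kinetic agonist-mode read, an EC20 of TRH (10 nM final) was injected and fluo-8 calcium signal (Ex 480/Em 530) followed at 1 s/cycle for 100 cycles in TRHR-expressing cells.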
Active calls of the source: *. Hits are enriched below; roughly 4.6% of the tested compounds scored in any of these assays. Rule as the data show it, unless noted: active = activation above about 30%; inactive = the rest.

SMILES | D1 antag | D1 agonist | D1 potentiator | TRHR ag | TRHR PAM
CCOC(=O)c1ccc(Nc2nc3ccc(C(=O)c4ccccc4)cc3n3c(C)nnc23)cc1 | -12 | 4 | 0 | 1 | 0
O=C(Nc1ccc(F)cc1F)Nc1csc2ccccc12 | -33* | 13 | -5 | 2 | 1
COC(=O)c1ccccc1NC(=O)CSc1nc(C)c(Cl)c(C)c1C#N | 3 | 7 | 0 | 1 | -11
COc1ccc(C)cc1NC(=O)Nc1cccc(-c2noc(C)n2)c1 | -14 | 0 | -2 | 0 | 14
Cc1ccsc1/C=N\NC(=O)c1cc(C(C)(C)C)[nH]n1 | -39* | 0 | -8 | -1 | 7
CCOC(=O)N1CCN(C(=O)CSCc2nc(-c3ccccc3C)oc2C)CC1 | -34* | 9 | -5 | -1 | 8
Cc1cc(NCc2ccccc2)nc2ccccc12 | -66* | 34* | -22 | 9 | -7
Cc1cc(Cl)c(S(=O)(=O)Nc2ccc3c(c2)OCO3)cc1OCC(N)=O | -34* | 3 | -4 | 1 | 11
COc1ccccc1CCNC(=O)c1cccn1-c1nnc(N2CCCC2)s1 | 5 | 2 | -2 | 0 | -2
CN1/C(=C\C=C2/SC(=S)N(CC(=O)O)C2=O)C(C)(C)c2ccccc21 | -26 | 182* | -10 | 112* | -21
c1ccc(-c2c(-c3ccccc3)n(Cc3ccco3)c3ncnc(NCCCn4ccnc4)c23)cc1 | 1 | 52* | 7 | -1 | 8
O=C(CCn1c(=O)[nH]c2ccsc2c1=O)N1CCN(c2ccc([N+](=O)[O-])cc2)CC1 | -2 | 4 | 5 | 0 | 36*
COc1cccc(-c2csc(N3CCN(CC(=O)Nc4ccc5c(c4)OCO5)CC3)n2)c1 | -2 | 0 | -9 | -1 | -3
CC(=O)c1cn(CCOc2cc(C)ccc2C)c2ccccc12 | -14 | 12 | -10 | 0 | -13
COc1ccc(NC(=O)CC(=O)Nc2ccc(OC)cc2OC)c(OC)c1 | -89* | 4 | -6 | 1 | 5
COc1nc(-c2ccc(C)cc2)ccc1-c1noc(-c2ccc(C(C)(C)C)cc2)n1 | -8 | -1 | -4 | 0 | -11
CC(=O)c1cc(C#N)c(N2CCN(c3ccccc3)CC2)nc1C | -43* | 4 | -10 | 1 | -2
COC(=O)c1ccc(NC(=O)C(=O)NCC(c2cccnc2)N2CCc3ccccc32)cc1 (centres undefined) | -22 | 2 | -2 | 0 | -8
COc1cccc(C(C2=C(O)CC(C)(C)CC2=O)C2C(=O)CC(C)(C)CC2=O)c1 (centres undefined) | -2 | 1 | -3 | 0 | 34*
Cc1ccc(OCC(=O)NC(C)c2ccc(Cl)c(Cl)c2)c([N+](=O)[O-])n1 (centres undefined) | -36* | 10 | -8 | 0 | -5
COc1cccc2c1cc1c(=O)n(CC(=O)NCCCc3ccccc3)nc(C)n12 | -39* | 2 | 5 | 0 | 0
CCc1nc(SCC#N)c(C#N)cc1C | -34* | 0 | -5 | 0 | -1
CCOC(=O)Cc1ccc(NC(=O)NCc2cccn2Cc2ccccc2)cc1 | -10 | 3 | -3 | 0 | 2
CCNC(=O)CC1C(=O)N(c2ccc(F)cc2)C(=O)N1Cc1ccc(OC)c(OC)c1 (centres undefined) | 16 | -1 | -1 | -1 | 9
O=C(NCCC1=CCCCC1)c1ccc2c(c1)N(Cc1ccccc1F)C(=O)c1ccccc1S2=O (centres undefined) | -10 | 7 | -4 | 1 | -4
SMILES | D1 antag | D1 agonist | D1 potentiator | TRHR ag | TRHR PAM
Cc1ccc(CSCCNC(=O)c2ccc(N(C)S(=O)(=O)c3ccccc3)cc2)cc1 | -16 | 28 | -1 | 2 | -3
CC(C)C(=O)Nc1ccc(Nc2ccccc2)cc1 | -15 | 3 | -2 | 0 | 4
COc1cc(/C=C2\SC(=Nc3ccc(O)cc3)NC2=O)cc(OC)c1O | -7 | 17 | -2 | 44* | 3
O=C(Nc1cccc(F)c1)C1CCN(c2nc3ccccc3[nH]2)CC1 | 0 | -1 | 0 | 1 | 4
CCc1ccc(CN2CCC(C(=O)Nc3ccc(Oc4ccccc4)nc3)CC2)o1 | -28 | 37* | -14 | 1 | 2
Cc1cccc(C(=O)NC(=S)NNC(=O)Cc2ccccc2)c1 | -13 | 72* | -1 | 10 | 1
C=C1CCC[C@]2(C)C[C@H]3OC(=O)C(CNC(C)CCCC(C)C)[C@H]3CC12 (some centres undefined) | 17 | 15 | -7 | 0 | 23
COCCNC(=O)CN(c1cc(C(F)(F)F)ccc1Cl)S(C)(=O)=O | -3 | 1 | -1 | 0 | -3
Cc1ccc(C)c(NC(=O)CSc2nc3nccnc3c(=O)n2CCc2c[nH]c3ccccc23)c1 | 0 | 2 | -2 | 0 | 16
CCC(=O)Oc1ccc2c(c1)O/C(=C\c1ccco1)C2=O | 9 | 43* | -2 | 21 | -3
CC(C)N1CCc2c(sc(NC(=O)c3ccc4ccccc4c3)c2C(N)=O)C1 | -10 | 24 | -3 | 31* | 10
CC1Cc2cc(S(=O)(=O)CCC(=O)Nc3ccc(OC(F)(F)F)cc3)ccc2N1C(=O)C1CC1 (centres undefined) | -13 | 1 | -2 | 0 | -2
CN(c1ccc(F)cc1)S(=O)(=O)c1ccc(Cl)c(C(=O)Nc2ccncc2)c1 | -48* | 8 | -3 | 0 | -3
COc1cccc(N2CCN(S(=O)(=O)c3ccc(-c4cc(C(F)(F)F)on4)s3)CC2)c1 | -19 | 3 | -3 | 0 | -2
O=C(CN1C(=O)CC(c2ccc(F)cc2)=Nc2ccccc21)NCc1ccccc1Cl | -46* | 3 | 2 | 1 | -3
CC(NC(=O)c1ccc(NC(=O)c2nsc3ccccc23)cc1)c1ccccc1 (centres undefined) | 9 | 1 | -1 | 0 | 4
Cc1nc(N2CCN(Cc3ccc4c(c3)OCO4)CC2)nc2c1C(=O)CC(c1ccco1)C2 (centres undefined) | -5 | 3 | 0 | 1 | -5
O=C(Nc1cccc(-c2ccc(N3CCOCC3)nn2)c1)c1ccccc1 | 15 | 0 | 0 | 0 | 4
Cc1ccc(S(=O)(=O)NCCC(=O)N2CCCCCC2)cc1 | -36* | 4 | -14 | 0 | 15
Cc1nn(CCCC(=O)Nc2cc(Oc3ccc(F)cc3)cc([N+](=O)[O-])c2)c(C)c1[N+](=O)[O-] | -36* | 9 | -3 | 1 | 1
CCC(=O)c1ccc(OC(=O)Cc2ccc(OC)cc2)cc1 | -33* | 2 | -9 | 1 | 38*
O=C(CCSc1ccccc1)Nc1ccc(OCc2ccccc2)cc1 | -30* | 5 | -10 | 2 | -8
CCCNC(=O)c1c(NC(=O)c2ccccc2F)sc2c1CCCCC2 | 18 | 0 | 2 | 0 | 35*

Screening data (PubChem)
